From PubChem
Compounds with a hit are over-represented: about 21% of the library has one in this group of screens.
SARS PLP yeast = blocks SARS-CoV papain-like protease in a yeast assay | S. cerevisiae expressing SARS-CoV PLpro, growth rescue | Potency, µM (series often up to 32.9 µM), for the others: at the top dose activity, positive = growth rescue, usual class: activators | 0.19% of 330,000 active | AID 485353; further: potency means the concentration at half of the fitted maximal effect; 0% is about no effect; nearly all actives have a fitted effect of over 55% in size
Pf growth 96h = P. falciparum growth inhibition at 96 hour, primary screen for plastid delayed-death inhibitors; P. falciparum luciferase reporter growth, 96 h; Potency, µM (doses to about 28.7 µM), inactives show top-dose activity change, negative = inhibition, hits mostly inhibitors; 6.9% of 320,000 active; AID 504834; active means well fitted inhibition curve with a large enough effect; inconclusive means small, poorly fitted or top-dose-only effect, or another doubt; inactive means no such curve, though single readings can be large or run the other way; further: potency means the concentration at half of the fitted maximal effect; on the % scale 0 is the no-effect control and ±100 the full control effect
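96 h incubation, 37 C, 5% CO2, of luciferase-reporter P. falciparum-infected RBCs (2% hematocrit, 0.05% parasitemia final) with test compounds; endpoint luminescence.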
Shiga inhibitor = Shiga toxin inhibition | 9.2% of 290,000 active | AID 2315 | inhibition, % at 38.7 µM | Vero cells, Shiga toxin protein synthesis inhibition reporter; in the data active means inhibition mostly above about 28%, no sharp cut-off; inactive means mostly below about 43%; further: 0% is about no effect
Pf growth 48h = P. falciparum growth inhibition at 48 hours (one generation) | P. falciparum luciferase growth in erythrocytes, 48 h | Potency, µM (highest dose often 28.7 µM), inactives show at the highest dose activity change, negative = inhibition, usual class: inhibitors | 5.9% of 310,000 active | AID 504832; active means well fitted inhibition curve with a large enough effect; inconclusive means small, poorly fitted or top-dose-only effect, or another doubt; inactive means no such curve, though single readings can be large or run the other way; further: potency means the concentration at half of the fitted maximal effect; on the % scale 0 is the no-effect control and ±100 the full control effect
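In quantitative HTS format, infected erythrocytes bearing luciferase-reporter parasites were treated for a single generation at 37 C. Luminescence after adding detection reagent served as the growth measure.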
NS1 inh = influenza NS1 inhibition | 0.4% of 270,000 active | Potency, µM (series often up to 46.1 µM), without a hit: top-dose activity, positive = more growth; further: potency means the concentration at half of the fitted maximal effect; actives are rising curves; nearly all actives have a fitted effect of over 50% in size
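In this qHTS, NS1 from influenza A is expressed in budding yeast, where it slows growth. Cells are switched from glucose to 2% galactose medium (pH 6.0, -URA), treated with compound, and growth recovery is read at OD600.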
CHX counter = counter-screen hit for Shiga toxin inhibitors, cycloheximide | 12% of 300,000 active | AID 2314 | max response, % | cell reporter, cycloheximide protein synthesis inhibition counterscreen; in the data active means max response mostly above about 13%, no sharp cut-off; inactive means mostly below about 14%; further: read at 38.3 µM for the half of the compounds with a filed dose; 0% is about no effect
The depositor's hits bear a star; ? = inconclusive; / = not tested or not shown. Unless noted, the call rests on the fitted dose curve.

SMILES | SARS PLP yeast | Pf growth 96h | Shiga inhibitor | Pf growth 48h | NS1 inh | CHX counter
Cc1cn(-c2ccccc2)c(C)c1/C=N\Nc1nc(N2CCOCC2)nc(N2CCOCC2)n1 | -1% | 6% | 23 | 8.3µM* | 12% | 5
c1cc(-c2cccs2)nc(-c2cccs2)c1 | -4% | 13% | 53* | 24% | -7% | 46*
COc1cccc(N2CCN(C(=O)c3cc(-c4ccccc4)nc4c3cnn4C(C)C)CC2)c1 | 8% | / | / | / | / | /
Clc1ccc(OCCOCCN2CCCCC2)c(Br)c1 | -8% | ? | 21 | ? | -34% | 6
COC(=O)C1=C(CN2CCSCC2)NC(=O)NC1c1cc(C)ccc1C (configuration not stated) | 2% | 29% | -6 | ? | -12% | -3
Cc1ccnc(NC(=O)c2cc([N+](=O)[O-])cc([N+](=O)[O-])c2)c1 | 4% | 11% | 21 | ? | / | 7
COc1ccc(CN(C)CC(O)COC(c2ccc(OC)cc2)c2ccc(OC)cc2)cc1 (configuration not stated) | 2% | ? | -9 | 13µM* | 3% | -4
COc1ccc(NC(=O)CSc2nnc(Cn3cnc4ccccc43)n2C)cc1 | -5% | 2.3µM* | -4 | -14% | 5% | -3
Cc1noc(C)c1NC(=O)Nc1ccc2c(c1)C(=O)N([C@H](C)CO)C[C@H](C)[C@@H](CN(C)C(=O)Nc1ccc3c(c1)OCO3)O2 | 0% | / | / | / | / | /
CCCCCCOC(=O)Sc1nc2ccccc2o1 | -36% | 78% | 43* | / | -211% | 29*
CCc1cc2c(=O)c(-c3ccc4c(c3)OCCO4)coc2c(CN2CCCCC2C)c1O (configuration not stated) | 2% | -4% | 46 | 2.1µM* | 6% | 22
CCOc1ccc(N=NC2C(=O)N(C(N)=S)N=C2C)cc1 (configuration not stated) | -2% | -7% | / | ? | -26% | 28*
Cc1cc(Cl)ccc1NC(=S)NCCN1CCOCC1 | 2% | 5.2µM* | -3 | -2% | 10% | 4
Cc1ccc(CS(=O)(=O)Cc2ccc(C(=O)NCCCN3CC(C)CC(C)C3)o2)cc1 (configuration not stated) | 6% | 41% | -2 | ? | -14% | 4
Cc1cc(C)n(CC2CC(=O)N(c3ccc(Cl)c(Cl)c3)C2=O)n1 (configuration not stated) | 3% | 7% | -28 | 7% | -20% | -1
COc1cc(C)c(NC(=O)C(=S)NCCc2ccccc2)cc1C | 1% | 2.3µM* | -19 | 1% | -5% | -3
O=C1CSC(c2ccccc2[N+](=O)[O-])N1CCc1ccccc1 (configuration not stated) | -1% | -6% | -11 | -2% | / | -8
Cc1cc([N+](=O)[O-])ccc1NC(=O)CSc1nccc(=O)[nH]1 | 1% | 36% | 17 | -3% | / | -1
Cc1ccc(NC(=S)N/N=C2\CCCCC2C)cc1 (configuration not stated) | -3% | -19% | 95* | 18% | / | 44*
C/C(=N\Nc1nc2c(s1)CCCC2)c1ccccc1 | -2% | / | 143* | ? | 7% | 43*
O=C(Nc1ccccc1N1CCOCC1)c1ccc(F)c(S(=O)(=O)N2CCOCC2)c1 | -11% | 2.1µM* | / | ? | / | /
CCOC(=O)C1CCN(S(=O)(=O)c2c(C)[nH]c(C)c2C(=O)N2CCCCC2)CC1 | 20% | 4% | 10 | -23% | 1% | -1
Cc1cc[n+](-c2[nH]c(=O)sc2/C=N/N=C(\[O-])c2ccccc2)cc1C | 3% | 0% | 74* | 37% | / | 39*
CCOC(=O)C1=C(COC(=O)/C=C/c2ccc(OC)cc2)NC(=O)NC1C (configuration not stated) | -3% | 7% | / | ? | / | /
O=C(NCCCNC(=O)c1ccccn1)c1ccc(Cl)cc1 | 0% | 4% | -4 | 4% | 5% | -3
SMILES | SARS PLP yeast | Pf growth 96h | Shiga inhibitor | Pf growth 48h | NS1 inh | CHX counter
O=C(CSc1nc2ccccc2[nH]1)Nc1ccc2c(c1)CCC2 | -7% | -12% | 37 | 5% | 18% | 10
O=C(NC(=S)NCc1nc2ccccc2[nH]1)c1ccccc1F | -2% | 438% | 105* | 484% | -4% | 45*
CCNC(=O)/C(C#N)=C/c1c(N2CCN(c3cccc(Cl)c3)CC2)nc2c(C)cccn2c1=O | 0% | ? | -5 | 12µM* | -2% | -2
Nc1cc(OC(=O)c2cccs2)nn1S(=O)(=O)c1ccccc1 | 6% | ? | 3 | 4% | -3% | 1
CC(=O)COC(=O)c1ccc2noc(-c3ccccc3)c2c1 | -1% | 39% | 59* | 28% | 8% | 14*
COc1ccc2c(c1)c1nc(SCC(C)C)n(CCO)c(=O)c1n2C | 1% | ? | -19 | / | -5% | -5
Cc1ccc(NC(=O)c2ccccc2C(=O)O)cc1C | / | / | / | / | -5% | /
CCOc1ccc(CN(C)CC(O)COC(c2ccc(OC)cc2)c2ccc(OC)cc2)cc1 (configuration not stated) | 0% | 10µM* | 19 | 10µM* | 9% | -3
CC12CC3CC(C)(C1)CC(C(=O)N1CCN(C(=O)C4CCCO4)CC1)(C3)C2 (configuration not stated) | -1% | ? | -6 | 3% | -13% | -6
Cc1ccc(Oc2ccc(Cl)cc2N)cc1 | -4% | 17% | 100* | 52% | 5% | 38*
COCCNC(=O)c1cc(-c2ccccc2)n(Cc2cc(C)no2)n1 | -3% | 32% | / | 31% | / | /
C=CCOc1ccc(CNc2nccs2)cc1 | 5% | ? | 55* | 78% | -12% | 22*
Cc1ccc(Nc2cc(C(=O)NCCCN3CCOCC3)c3ccccc3n2)cc1C | 2% | -12% | 40* | 0% | -7% | 38*
COc1cc(OC)cc(-c2c(C#Cc3ccsc3)c3cc(-c4ccc(OC)nc4)ccc3n2C)c1 | 1% | ? | / | ? | / | /
Cc1cccc(C(C(=O)NC2CCCCC2)N(C(=O)c2csnn2)C2CC2)c1 (configuration not stated) | 13% | -12% | 11 | 0% | 4% | -3
CCCCn1c(NCc2ccccc2O)nc2ccccc21 | 2% | 54% | 20 | ? | -16% | 11
CCOc1ccc(S(=O)(=O)N2CCC(C(=O)NCc3ccco3)CC2)cc1C | -4% | 1.9µM* | -2 | ? | -11% | -4
O=C(CN1CCN(Cc2cccc(Cl)c2)C1=O)NCc1cccs1 | 3% | -24% | 33 | -5% | / | 0
COCCn1c(CN(C)Cc2ccccc2)nc2c1c(=O)n(C)c(=O)n2C | -2% | 5.9µM* | -20 | / | -7% | -6
CCCCCC(=O)NC(=S)Nc1ccc2oc(=O)ccc2c1 | -1% | 13µM* | 40 | -12% | 1% | 7
COc1ccc(-c2nc(N)n(C(=O)c3ccccc3Cl)n2)cc1 | -14% | 39% | -2 | 12% | 13% | 8
CC(C)(C)OC(=O)N[C@@H](Cc1ccccc1)c1nnc(S(=O)(=O)Cc2ccccc2)o1 | -42% | / | 17 | 41% | -132% | 42
O=C(COC(=O)c1ncc(Cl)c(Cl)c1Cl)NCCc1ccccc1 | 0% | 18% | / | 3% | / | /
Cc1cc(C(=O)CSc2n[nH]c(-c3ccccc3F)n2)c(C)n1Cc1cccs1 | -10% | / | 39 | -4% | 2% | 17*
